# D1 antag = Antagonist of Human D 1 Dopamine Receptor: qHTS. hit rate 3.2% among 360,000. HEK293 TREx D1 cells, calcium flux, dopamine EC80; stronger effect = lower value. D(1A) dopamine receptor (Homo sapiens), P21728. activity change, negative = inhibition, % at 10 µM; in the data active = activity change below about -30%
#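 Tetracycline-induced HEK293 T-REx cells with force-coupled D1 receptor were loaded with a no-wash calcium dye. Compound was added after a 10 s baseline and read kinetically for 180 s; EC80 dopamine was then added and calcium flux followed another 180 s.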
# D1 potentiator = Potentiators of Human D1 Dopamine Receptor: qHTS | AID 504651, 2011 | HEK293 TREx D1 cells, calcium flux, dopamine EC20 potentiation | potentiation, % at 10 µM | hit rate 0.036% among 360,000 | D(1A) dopamine receptor (Homo sapiens), P21728; in the data active = potentiation above about 30%
# D1 ag = Allosteric Agonists of the Human D1 Dopamine Receptor: qHTS | HEK293 T-REx D1 cells, calcium flux, agonist mode | hit rate 1% among 360,000 | activation, % at 2 µM
#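 Agonism was scored from calcium flux recorded over 180 s (1 read/s) after pintool compound addition, following a 10-cycle baseline. Cells were inducible force-coupled HEK293 TREx D1, plated overnight at 30 C and loaded with no-wash calcium dye.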
# TRHR enhancer = qHTS for Small Molecule Agonists and Allosteric Enhancers of Human TRH Receptor: Primary Screen for Enhancers; Thyrotropin-releasing hormone receptor (Homo sapiens), P34981; TRHR cells, fluo-8 calcium fluorescence, EC20 TRH enhancement; enhancement, % at 2 µM; hit rate 0.66% among 360,000; in the data active = enhancement above about 30%
# Target sequence (P34981 whole entry, looked up): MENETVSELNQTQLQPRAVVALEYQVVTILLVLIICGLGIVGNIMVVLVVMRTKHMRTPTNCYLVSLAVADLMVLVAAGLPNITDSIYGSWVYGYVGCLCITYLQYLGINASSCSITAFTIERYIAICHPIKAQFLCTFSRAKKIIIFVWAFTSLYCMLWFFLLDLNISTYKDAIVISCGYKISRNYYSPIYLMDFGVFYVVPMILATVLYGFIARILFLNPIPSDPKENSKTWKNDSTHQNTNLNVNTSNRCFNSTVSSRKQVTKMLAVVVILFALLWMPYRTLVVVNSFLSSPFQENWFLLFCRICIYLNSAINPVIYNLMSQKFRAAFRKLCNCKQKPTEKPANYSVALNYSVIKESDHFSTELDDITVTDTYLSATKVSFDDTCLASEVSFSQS
#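 Enhancer read-out: after compound pinning and an initial kinetic agonist-mode read, an EC20 of TRH (10 nM final) was injected and fluo-8 calcium signal (Ex 480/Em 530) followed at 1 s/cycle for 100 cycles in TRHR-expressing cells.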
# TRHR ag = qHTS for Small Molecule Agonists and Allosteric Enhancers of Human TRH Receptor: Primary Screen for Agonists; hit rate 0.18% among 360,000; AID 493084, 2011; TRHR cells, calcium flux fluo-8, FDSS agonist mode; Thyrotropin-releasing hormone receptor (Homo sapiens), P34981; activation, % at 2 µM
#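 TRHR-expressing cells, plated overnight in medium with 10% serum, were loaded with fluo-8 calcium dye at room temperature. After a 10 s baseline, library compound was pin-added and calcium release was recorded kinetically (ex 480/em 530) as agonist response.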
# Numbers stand for hits; 0 = inactive; - = no result shown. Compounds with a hit are over-represented: about 4.7% of the library has one in this group of screens. Rule as the data show it, unless noted: active = activation above about 30%; inactive = the rest.
SMILES,D1 antag,D1 potentiator,D1 ag,TRHR enhancer,TRHR ag
Nc1ccc(C23CC4CC(CC(CO)(C4)C2)C3)cc1,0,0,0,0,0
Cc1ccc(/C=N/NC(=O)c2nnn(-c3nonc3N)c2-c2cccs2)cc1,0,0,163,0,0
COC(CC(=O)NNC(=S)Nc1ccc(Cl)cc1)OC,-30.1,0,0,0,0
CCN(c1ccccc1)c1nnc(NC(=O)Nc2ccc(Br)c(C)c2)s1,0,0,0,0,0
COC(=O)c1cccc(C23CC4(C2)[C@H](CN(Cc2cccnc2)[C@@H]4c2ccccc2)C3c2ccc(Cl)nc2)c1 (some centres not stated),0,0,0,0,0
Fc1ccccc1Nc1nc2ccccc2n2nnnc12,0,0,0,0,0
Cc1nnc(N2CCN(c3ccccc3F)CC2)c2c1nnn2Cc1ccc(F)cc1,0,0,0,0,0
CCN(CC)CCNC(=O)c1sc2nc(C)cc(C)c2c1-n1cccc1,0,0,0,0,0
COc1cccc(NS(=O)(=O)c2ccc3[nH]cc(C(=O)NCCc4ccccc4)c(=O)c3c2)c1,0,0,0,0,0
CN(C)CCNC(=O)c1cc2c(s1)-c1ccc(Cl)cc1SC2,-48,0,0,0,0
C=CCNC(=O)CN(c1ccc(F)cc1)S(=O)(=O)c1ccc(OC)cc1,-48.9,0,0,0,0
CCC(CC)C(=O)NCCc1ccc(S(N)(=O)=O)cc1,-42,0,0,0,0
CC(C)(C)c1ccc(C(=O)NCCOc2ccccc2)cc1,-31,0,0,0,0
CCOc1ccc(NC(=O)C(=O)NCC(c2cccnc2)N2CCc3ccccc32)cc1 (configuration not stated),0,0,0,0,0
Cc1ccc(S(=O)(=O)N2CCOCC2)cc1C(=O)Nc1c(C)n(C)n(-c2ccccc2)c1=O,0,0,0,0,0
COc1cccc(NC(=O)CSc2nnc3c(n2)[nH]c2ccc(C)cc23)c1,-84,0,0,0,0
CCOC(=O)c1cc(CC)sc1/N=C/C1C(=O)CC(C)(C)CC1=O,-48.7,0,0,0,0
COc1ccc(-c2cc(C(F)(F)F)n3nc(C(=O)N4CCCCC4)cc3n2)cc1,0,0,0,0,0
COc1ccc(CNC(=O)c2c(C)cc(=O)oc2C)cc1,-33,0,0,0,0
CC1=Nc2cc(C(=O)NCCc3ccc(Cl)cc3)ccc2Sc2ccc(C)cc21,0,0,0,0,0
CCOCCN(C(=O)c1ccccc1Cl)c1cccc(C)c1C,-38.4,0,0,0,0
CC1Cc2cc(S(=O)(=O)NCCc3ccccc3)ccc2N1C(=O)C1CC1 (configuration not stated),0,0,0,0,0
O=C(CSc1nc2c([nH]c3ccccc32)c(=O)n1-c1ccccc1)Nc1ccccc1C(F)(F)F,0,0,0,0,0
COc1ccccc1CNC(=O)CCc1c(C)c2cc3c(C)coc3cc2oc1=O,0,0,0,0,0
N#C/C(=C\c1c(Cl)cccc1Cl)c1nc2ccccc2[nH]1,0,0,0,0,0
SMILES,D1 antag,D1 potentiator,D1 ag,TRHR enhancer,TRHR ag
COc1ccc(C)cc1N(CC(=O)NCCSCc1ccco1)S(=O)(=O)c1ccc(C)cc1,0,0,0,33,0
Cc1c(Cl)cccc1NC(=O)Nc1ccc2snnc2c1,0,0,39,0,0
Cc1ccc(NC(=O)c2c(-c3ccccc3Cl)noc2C)nc1,0,0,0,0,0
CCc1ccc(OCCOCC(O)CN2CCN(Cc3ccc(Cl)cc3)CC2)cc1 (configuration not stated),-35.9,0,39.7,0,0
CCOC(=O)c1oc2ccc(CNC(C)(C)C)c(Cl)c2c1C,-52,0,0,0,0
Cc1cccc(OCCSc2nnc(-c3cccs3)o2)c1,0,0,44,0,0
CCOc1cc(CNc2ccc(O)cc2)ccc1OCc1ccc(Cl)cc1,-30,0,0,0,0
CCOc1ccc(NC(=O)c2cnn(-c3ccc(C)c(C)c3)c2C2CCN(C(=O)OC(C)(C)C)CC2)cc1,0,0,0,0,0
COC(=O)c1scc(-c2ccc(C)cc2)c1S(=O)(=O)N1CCN(c2cccc(Cl)c2)CC1,0,0,0,0,0
CCOC(=O)CSc1nnc(CNc2ccc(Cl)cc2)n1-c1ccccc1,-52,0,0,0,0
COc1ccc(CNC(=O)Cc2coc3ccc(C)cc23)cc1,-35,0,0,0,0
CC(=O)Nc1ccc(S(=O)(=O)NC2=NCN(CCO)CN2)cc1,0,0,0,0,0
Cc1ccc(Nc2ccc(NCc3ccccc3)nn2)cc1C,-44,0,0,0,0
Cc1cc(C)n(-c2nc(C)c(C)c(=O)n2CC(=O)Nc2cccc([N+](=O)[O-])c2)n1,-,0,0,0,0
Cc1ccccc1Nc1cccc2nonc12,0,0,40,0,0
CNC(=S)N/N=C1\C(=O)c2cccc3cccc1c23,-46.4,0,0,0,0
CCCc1cc(=O)[nH]c(SCC(=O)c2[nH]c(C)c(C(=O)OCC)c2C)n1,0,0,0,31,0
Cc1nc2scc(C)n2c(=O)c1S(=O)(=O)N1CCN(c2ccc([N+](=O)[O-])cc2)CC1,-53,0,0,0,0
Cc1cc(C)c(OCC(=O)Nc2ccc3c(c2)OCO3)cc1C,0,0,124,0,0
COc1ccc(CNC(=O)C2CCN(c3nc4ccccc4[nH]3)CC2)cc1OC,0,0,0,0,0
CN(C)CCCn1c(SCC(=O)N2c3ccccc3Sc3ccccc32)nc2ccccc2c1=O,0,0,38,0,0
CCOC(=O)N1CCN(S(=O)(=O)c2ccc(OC)c(OC)c2)CC1,0,0,0,0,0
COc1cccc(C(=O)N2CCN(Cc3ccccc3C(F)(F)F)CC2)c1,0,0,0,0,0
COc1ccccc1Cn1c(=S)[nH]c2cc(C(=O)NCc3cccnc3)ccc2c1=O,-30.7,0,0,0,0

# Screening data as filed in PubChem BioAssay.
